Reference: PubChem BioAssay AID624126 (The Scripps Research Institute Molecular Screening Center, 2012)
The whole screen tested about 360,000 compounds, of which about 1,400 (0.39%) were called active. Only a selection was taken, and actives are over-represented in it overall. Unmarked numbers belong to inactive results.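 Rule for the calls: active = activation above its plate's cutoff, the mean activation of sample wells plus 3 SD; inactive = the rest.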

Target: Muscarinic acetylcholine receptor M4 (Homo sapiens) (UniProt P08173)
Sequence (P08173 whole entry, looked up): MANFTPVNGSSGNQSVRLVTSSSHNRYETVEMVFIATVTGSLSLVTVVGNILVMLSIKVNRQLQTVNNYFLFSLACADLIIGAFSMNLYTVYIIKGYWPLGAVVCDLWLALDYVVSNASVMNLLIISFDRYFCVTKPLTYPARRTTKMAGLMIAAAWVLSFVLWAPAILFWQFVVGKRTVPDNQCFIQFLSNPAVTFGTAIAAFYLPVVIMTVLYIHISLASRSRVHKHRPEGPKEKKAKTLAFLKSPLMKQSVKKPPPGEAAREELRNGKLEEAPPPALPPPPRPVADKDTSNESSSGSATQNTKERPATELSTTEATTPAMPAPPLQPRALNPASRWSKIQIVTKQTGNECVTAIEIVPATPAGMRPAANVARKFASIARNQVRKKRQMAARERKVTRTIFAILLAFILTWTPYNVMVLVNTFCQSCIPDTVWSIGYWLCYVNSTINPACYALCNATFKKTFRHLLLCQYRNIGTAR
Test: CHRM4 PAMs potentiating acetylcholine calcium signal – CHO-K1 cells, Fluo-8 calcium fluorescence, primary screen (AID 624126)
Conditions: CHO-K1 hM4/Gqi5, Fluo-8 calcium fluorescence, ACh EC20; at 3 µM; stronger effect = higher value; 0% = ACh EC20, 100% = maximal ACh

SMILES	activation
O=C(NCc1cccnc1)C12CC3CC(CC(C3)C1)C2	-4.11%
CCC(=O)c1cc(F)ccc1OCC(=O)Nc1ccc2c(c1)OCCO2	-4.48%
COCCCNC(=O)Cn1cc(/C=C(\C#N)C(=O)N2CCN(c3ccccc3)CC2)c2ccccc21	6.26%
Cc1ccc(C(c2sc3nc(C)nn3c2O)N2CCN(c3ccccc3)CC2)cc1 (stereo unspecified)	4.41%
Cc1ccc2cccc(O)c2[n+]1[O-]	16.2%
CCN(C(=O)COC(=O)c1ccc(COc2ccc3c(C)cc(=O)oc3c2)cc1)C1CCS(=O)(=O)C1 (stereo unspecified)	-5.76%
CC(C)c1nc(CNC(=O)CC2C(=O)NCCN2Cc2cccc(F)c2F)cs1 (stereo unspecified)	-2.59%
C/C(CC(=O)Nc1ccc(C)cc1C)=N\NC(=O)C(C)C	2.54%
CCCCN1C(=O)c2ccc(C(=O)Nc3ccc(S(=O)(=O)N(C)C)cc3)cc2C1=O	-10.2%
Cc1ccccc1NC(=O)NC1(C(=O)N2CCCC2)CCCCC1	9.77%
CC(C)NC(=O)N1Cc2cc(C(=O)NCC(F)(F)F)nc(-c3cccc(-c4cc5ccccc5o4)c3)c2[C@@H]1CCO	1.14%
CCOCCCn1c(SCC(=O)Nc2cc(OC)ccc2OC)nc2ccccc2c1=O	-0.05%
O=C(Nc1nnc(C2CC2)s1)c1ccccn1	28.3% (active)
Cc1cc2[nH]ncc2cc1NC(=S)NC(=O)c1ccccc1	31.9% (active)
Cc1cccc(C(C)C)c1NC(=O)COC(=O)C1CC(=O)N(Cc2ccccc2)C1 (stereo unspecified)	1.78%
CCc1ccc(NC(=O)C(C)OC(=O)/C=C/c2cccc([N+](=O)[O-])c2)cc1 (stereo unspecified)	30.3% (active)
CC(C)(C)C(=O)CN1C2=NCCN2c2ccccc21	-8.44%
Cc1c(C(=O)NNC(=O)c2ccncc2)oc2ccccc12	5.49%
Cc1nc(N)sc1N=Nc1c(C)n(C)n(-c2ccccc2)c1=O	3.22%
CCOC(=O)c1sc(/N=C/Nc2nc(C)c(C(=O)OCC)s2)nc1C	39% (active)
CC(=O)c1ccc(S(=O)(=O)NCCC(=O)N2CCN(c3ccccn3)CC2)cc1	2.49%
